Hit rate of the full screen: of about 360,000 compounds, about 7,500 (2.1%) were called active. Not shown: some 8% with an inconclusive outcome. Calls come from the whole dose curve; as a rule, active = well fitted cell-killing curve with a large enough effect; inconclusive = small, poorly fitted or top-dose-only effect, or effect the other way, or another doubt; inactive = no such curve, though single readings can be large or run the other way. The list comes from a sample in which actives are over-represented; it also holds similar structures and randomly drawn compounds. A call without a number means that no potency is given here.
Experiment: qHTS for induction of synthetic lethality in tumor cells producing 2HG: qHTS for the HT-1080-IDH1KD cell line
Settings: HT-1080 IDH1 knockdown viability, ATP luminescence, 48 h; series mostly up to 46.1 µM
Outline: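 Using the IDH1-knockdown HT-1080 line run in the same batch and compound series as the NT line, viability after 48 h at 37 °C was determined by CellTiter-Glo luminescence and expressed as % activity.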
Potency is the fitted concentration of half-maximal effect.

SMILES | Potency
COCCCn1c(=O)/c(=C/c2ccccc2OC(C)C)s/c1=C(\C#N)C(=O)Nc1ccc(C(=O)O)cc1 | inactive
Cc1ccc([C@H]2C[C@H](O)[C@@H](n3cc(COC(=O)c4ccccc4)nn3)CN2CC2CCCCC2)cc1 | inactive
COc1ccc(Nc2cc(C)nc(-n3nc(C)cc3C)n2)cc1 | 0.794 µM (active)
C=CCSc1nc2c(c(=O)[nH]c(=O)n2C)n1Cc1ccccc1 | inactive
Brc1ccc2c(c1)[C@H]1OCC[C@H]1[C@@H](c1cccs1)N2 | 9.2 µM (active)
CC(OC(=O)c1cccc(S(=O)(=O)N2CCOCC2)c1)C(=O)NCC1CCCCC1 (stereo not drawn) | inactive
O=C(/C=C/c1ccc(N2CCOCC2)cc1)c1ccccc1 | inactive
Cc1ccc(NC(=O)c2ccco2)cc1 | inactive
O=C(Nc1cccc(C(=O)O)c1)/C(=C\c1ccccc1)NC(=O)c1ccc(Br)o1 | inactive
CCNC(=S)Nc1ccc2c(c1)c(=O)n(C)n2Cc1ccc(Cl)cc1 | inactive
CCCNC(=O)C1(C)CCN1C(=O)C1(c2ccccc2)CC1 (stereo not drawn) | inactive
C=C1c2c(Cl)ccc(O)c2C(O)=C2C(=O)[C@]3(O)C(O)=C(C(N)=O)C(=O)[C@@H](N(C)C)[C@@H]3[C@@H](O)C12 (stereo partly drawn) | 18.4 µM (active)
O=C(C(=O)N1CCC(c2ccccc2)CC1)c1ccccc1 | inactive
C[C@H]1CN([C@@H](C)CO)C(=O)CCCn2nncc2CO[C@@H]1CN(C)S(=O)(=O)c1cccc(C#N)c1 | inactive
O=C(O)C(=Cc1ccc([N+](=O)[O-])cc1)CCc1ccccc1 | inactive
C[C@H](CO)N1C[C@H](C)[C@H](CN(C)C(=O)c2ccncc2)OCc2ccccc2-c2c(n(C)c3ccccc23)C1=O | inactive
CSc1ccc(CNC(=O)C2(C)CCCN2C)cc1 (stereo not drawn) | inactive
CC(C)c1ccc(CC(=O)N2CCC2(C)C(=O)NS(=O)(=O)c2ccc(C(C)(C)C)cc2)cc1 (stereo not drawn) | inactive
COc1ccc(NC(=O)CCCNC(=O)Cn2cnc3sc4c(c3c2=O)CCCC4)cc1OC | inactive
Nc1nc(NCC2CCCO2)nc(Nc2ccccc2F)c1[N+](=O)[O-] (stereo not drawn) | inactive
CCc1ccc(C(CNc2nc(C(F)(F)F)nc3ccccc23)N(C)C)cc1 (stereo not drawn) | 20.6 µM (active)
Cc1c(C(=O)NCC(c2ccco2)N2CCCC2)oc2ccc(Cl)cc12 (stereo not drawn) | 23.1 µM (active)
COc1ccc(S(=O)(=O)N2CCC(C(=O)NCCC(=O)NCCc3cccc(F)c3)CC2)cc1 | inactive
CC(C)C1CCN(C(=O)C2CCC(=O)N(C3CCCCCC3)C2)CC1 (stereo not drawn) | inactive
COc1cc(NC(=O)C2=C(C)OCCS2)c(Cl)cc1C(=O)NCCCN1CCCC(C)C1 (stereo not drawn) | inactive
Cc1ccc(S(=O)(=O)N(C)C2(C)CCS(=O)(=O)C2)cc1 (stereo not drawn) | inactive
CCNC(=O)C1(C)CCCN1C(=O)c1ccc(N(C)C)cc1 (stereo not drawn) | inactive
COc1ccc(-c2cc(C(=O)N/N=C/c3cccnc3)c3ccccc3n2)c(OC)c1 | inactive

From PubChem BioAssay AID686971 (National Center for Advancing Translational Sciences (NCATS), 2013)
